# Measurements reported in PubChem BioAssay (EPA / NIEHS).
# Inconclusive results are not listed. Active and inactive are the calls of the source. The calls were made as follows, unless noted: active = hit-call score of the fitted dose curve at least 0.9, where 1 is the maximum; inconclusive = response in the unintended direction; inactive = score below 0.9.
# Legend:
# [1] = IUF_NPC1_cytotoxicity_72hr: Cytotoxicity Assessment at 72 hours in the Leibniz Research Institute for Environmental Medicine (IUF) Neural Progenitor Cell Proliferation Assay (NPC1) (AID 2284332);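 also: rising LDH signal means more cytotoxicity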
# How it was run: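 Human fetal neural progenitor spheres (0.3 mm) in EGF/FGF proliferation medium, 37C, exposed 72 h without renewal. LDH release in supernatant read by resorufin fluorescence; gain of signal scored relative to dynamic range.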
# [2] = CCTE_Mundy_HCI_iCellGluta_NOG_NeuronCount: CCTE's Neurite Outgrowth Assay in iCellGluta cells for Neuron Count, Mundy Lab (AID 2284340);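 also: cells fixed about 48 h after compound addition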
# How it was run: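 Neuron count read by automated high-content imaging of Hoechst 33342 and betaIII-tubulin/Alexa Fluor-488 labelling in human iPSC glutamatergic neurons. Activity fitted relative to DMSO.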
# [3] = CCTE_Mundy_HCI_iCellGluta_NOG_NeuriteCount: CCTE's Neurite Outgrowth Assay in iCellGluta cells for Neurite Count, Mundy Lab (AID 2284342);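 also: chemical exposure about 48 hours starting 2 hours after plating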
# SERPINA7 (gene 6906) = experiment: CCTE_GLTED_hTBG: CCTE's human Thyroxine-binding Globulin (TBG) Inhibition Assay, Great Lakes Toxicology and Ecology Division (GLTED) Lab (AID 2284343);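 also: active chemicals lower fluorescence versus DMSO baseline by displacing probe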
# How it was run: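 Human TBG incubated 2 h with test chemical; displacement of ANSA probe read by fluorescence, 380 nm excitation/475 nm emission. Loss of signal relative to DMSO.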
# [4] = CCTE_Deisenroth_DEVTOX-GLR_legacy_CellCount: (Legacy) Viability Assessment in CCTE's DevTox GLR-Endo Assay, Deisenroth Lab (AID 2284331; active = hit-call score of the fitted dose curve at least 0.9, where 1 is the maximum; inactive = score below 0.9); details: actives raise or lower the signal
# How it was run: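 Seed RUES2-GLR 24 h; differentiate 48 h, dosing at 0 and 24 h; fix, stain nuclei; image 5 fields/well; count nuclei. Conc. 1 nM - 200 uM, single technical replicate, n=4 experiments; bidirectional fit vs 0.2% DMSO.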
# [5] = test system: SRY-box transcription factor 17 (SOX17) Protein Expression, Deisenroth Lab, SOX17 (gene 64321); experiment: CCTE_Deisenroth_DEVTOX-GLR_legacy_Sox17: (Legacy) CCTE's DevTox GLR-Endo Assay Evaluation of SRY-box transcription factor 17 (SOX17) Protein Expression, Deisenroth Lab (AID 2284341; active = hit-call score of the fitted dose curve at least 0.9, where 1 is the maximum; inactive = score below 0.9); details: actives raise or lower the signal
# How it was run: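 Using the RUES2-GLR line, compounds are tested as 10-point series during 48-h defined-media differentiation. Sox17 reporter fluorescence per cell determines positivity; endpoint is percentage positive, analysed bidirectionally versus DMSO baseline.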
# [6] = test system: SRY-box transcription factor 2 (SOX2) Protein Expression, Deisenroth Lab, SOX2 (gene 6657); experiment: CCTE_Deisenroth_DEVTOX-GLR_legacy_Sox2: (Legacy) CCTE's DevTox GLR-Endo Assay Evaluation of SRY-box transcription factor 2 (SOX2) Protein Expression, Deisenroth Lab (AID 2284346; active = hit-call score of the fitted dose curve at least 0.9, where 1 is the maximum; inactive = score below 0.9)
# How it was run: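 hPSC RUES2-GLR, 384-well; 24 h seed → 48 h endoderm differentiation, 2 doses q24h, 1 nM–200 uM. Fix, nuclear dye, 5 fields/well. Sox2+ cells/cell count; cell positive if >5x BMAD over endoderm ctrl; gain direction vs DMSO.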
structure (smiles),measurement,setting,value
CCOP(=S)(OCC)SCSC(C)(C)C,outcome,[1],inactive
same,outcome,[2],inactive
same,outcome,[3],inactive
Cc1ccccc1CO[C@@H]1C[C@@]2(C(C)C)CC[C@]1(C)O2,AC50,SERPINA7 (gene 6906),22.9 µM (active)
CC(c1ccc(O)cc1)(c1ccc(O)cc1)c1ccc(O)cc1,AC50,SERPINA7 (gene 6906),11.5 µM (active)
O=NN(c1ccccc1)c1ccccc1,AC50,SERPINA7 (gene 6906),13.9 µM (active)
CC(C)(O)C(=O)Nc1ccc([N+](=O)[O-])c(C(F)(F)F)c1,AC50,SERPINA7 (gene 6906),35.6 µM (active)
C=CC(N)=O,outcome,[4],inactive
same,outcome,[1],inactive
same,outcome,[5],inactive
same,outcome,[6],inactive
